Results reported in the supplement of paper PMC3334620.
Whole data set: some 33,000 sequences, median “E-score (-0.5 to 0.5)” near -0.017, cut for the highest 2% near 0.3. Many of the other results were omitted from the sample, so the highest values are more common in it than they were.

These sequences were tested against T1, Sut1 (UniProt P53032) (assay: PBM E-score (8-mer binding enrichment) (E-score (-0.5 to 0.5)); higher = stronger / more preferred TF binding). Conditions: protein concentration: 200 nM; construct: GST-full length.
T1 sequence: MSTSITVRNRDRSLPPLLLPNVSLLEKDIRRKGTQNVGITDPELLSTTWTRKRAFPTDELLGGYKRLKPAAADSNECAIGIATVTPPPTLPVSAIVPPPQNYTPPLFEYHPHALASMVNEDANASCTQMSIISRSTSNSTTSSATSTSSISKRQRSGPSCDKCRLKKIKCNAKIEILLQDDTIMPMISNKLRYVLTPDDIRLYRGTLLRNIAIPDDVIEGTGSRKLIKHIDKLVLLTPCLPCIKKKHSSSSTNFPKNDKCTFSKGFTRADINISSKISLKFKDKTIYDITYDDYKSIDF
Summary of the method: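 Full-length yeast transcription factors or their DNA-binding domains, GST-tagged and expressed with PURExpress, were applied at about 100-200 nM to universal all-10-mer Agilent arrays. These arrays had been made double-stranded by primer extension on fresh or once-stripped slides. Detection used fluorescent anti-GST, normalisation used masliner, and E-scores for ungapped eight-base words pooled with reverse complements came from the Universal PBM Analysis Suite.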

Sequence | PBM E-score
ATGCAGCC | -0.0379
GCGGAGAA | 0.279
AGAGTGGA | -0.0219
GGGAATAA | 0.233
ATCTCCCC | -0.285
CCTCCGAA | 0.121
AGTCGGAG | 0.316
CCTGATTC | -0.00501
ATTCCAAT | 0.161
CGAACTCA | -0.0187
GGCGTCGA | -0.167
CAGGTCCG | 0.438
AACGCTGT | -0.0573
AACTATCT | 0.0634
GGGCGAAA | 0.0444
AAGATTCA | 0.137
AAGCCTAG | -0.183
ATTTCCGC | 0.156
GGGACTAC | -0.162
CCACTCCA | -0.174
CAGTTGCA | -0.0927
CGTCCGAG | 0.149

Sequence | PBM E-score
ACTCTCCG | 0.27
AAGGTCTA | -0.127
AACTATAA | 0.204
GGAAAGAC | -0.0333
GATTCCCA | -0.188
CGGAATTA | 0.349
CTCGTTAA | 0.1
ATTAATTA | 0.188
ACGGACCA | 0.277
CAGGGAGC | -0.326
TAACCGCA | 0.0567
TCATTCCA | 0.0304
CATTATAC | 0.151
AAAAAATA | 0.242
CTCTCCGC | 0.18
AATCCGTG | -0.153
AAATATTT | 0.31
ATTCGGGC | -0.0696
CTTCGCTA | -0.0699
AAAAAAAC | 0.159
CATCTCCA | -0.036
TGTTATAA | 0.299

Sequence | PBM E-score
CCTCCCGA | -0.289
AACTTAAG | 0.132
AGACCTCC | -0.207
ATATGCAG | -0.134
ACAGGACC | -0.108
ACGCAAAC | -0.0168
AGAACTCT | 0.07
GAATATTA | 0.255
AAATAAAA | 0.234
ATGCATAC | -0.0233
TGGATAAA | 0.263
ACCCCGAC | 0.273
CTATAACC | -0.00144
CGAAGATA | 0.132
AGTTTATC | 0.17
TAAGCATA | 0.122
GTCGGAGA | 0.325
ATCTGCAC | -0.145
ACGGATAA | 0.103
CTCCGCAC | 0.306
AGAGAGTA | -0.0447
CGCATAAG | -0.0216

Sequence | PBM E-score
TCTCTGAA | -0.135
AACGGAGG | -0.0314
GCCCGGTA | -0.187
ATTGTATA | 0.311
GTCCCGGA | 0.348
CCACCGGA | 0.362
AGTACGGA | 0.374
ATTTCGGA | 0.396
GACACGGA | 0.296
ACCAACGT | 0.00237
AGAGCGCA | -0.306
TGTTTAAA | 0.111
ATCGGAGC | 0.358
CGGAGAAC | 0.33
GAAGCGAC | -0.0313
CTCCGGTC | 0.418
AGCATACA | 0.187
GACCGTAA | -0.0628
GCCGGCGC | 0.089
CATGTATA | 0.0763
CAAGGGGA | -0.185
AATTTATA | 0.276

Sequence | PBM E-score
ATCACCTA | -0.13
CGGGAGAC | 0.132
AGGCCATG | -0.206
CTAAGTCC | 0.114
AATCCATA | 0.108
CGACTTAA | 0.00564
GACGCTAC | -0.101
ATAATTAT | 0.39
GAGTGATA | 0.13
AATTCCGG | 0.337
AGCTGGCA | -0.241
CCAAGAAA | 0.241
ATTACTTA | 0.327
TCCGATAA | 0.387
CTCCGGCC | 0.376
GTTTTAAA | 0.296
CTGAATTC | -0.102
TAGCCCCA | -0.121
CCATTATA | 0.135
GACCTTCC | 0.0118
CACTCTGA | -0.165
ATGCCGGC | -0.0395
